Compounds with a hit are over-represented: about 3.3% of the library has one in this group of screens.
esBAF inh – Bmi1 luciferase reporter increase in mESCs, primary screen, esBAF inhibitor project, mouse ES cells, Bmi1 luciferase knock-in, single point. 24 h; 100% = twice the neutral-well signal. reporter increase, % at 12.5 µM. AID 602393, 2012. hit rate 2% among 350,000; in the data active means activation above about 40%;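 further: 0% = median of the plate's neutral control wells and 100% = double that signal; a rise in the Bmi1 reporter signal indicates esBAF inhibition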
Gli-Sufu antag – Gli-Sufu pathway antagonists, primary screen, luciferase luminescence, Sufu-KO-LIGHT cells, uHTS; AID 588413, 2011; hit rate 0.74% among 340,000; inhibition, % at 5 µM; Sufu-KO-LIGHT fibroblasts, Gli luciferase reporter luminescence;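 active means inhibition above about 55%, limit read from the data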;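 further: 0% = DMSO-treated cells and 100% = wells with medium but no cells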
697 NFkB inh – inhibitors of PMA/ionomycin-induced NF-kB reporter, 697 cells, primary screen, B-cell NF-kB inhibitor project, cell-based, luminescence, uHTS; 697 B-cell NF-kB luciferase reporter, 16 h; inhibition, % at 4 µM; hit rate 0.33% among 330,000; in the data active means inhibition above about 35%
SMARCA2 activ – SMARCA2 (BRM) function activators, primary screen, cell-based, luminescence, high throughput. MG213 cells, MMTV-luciferase reporter, dexamethasone, overnight. activation, % at 9.1 µM. hit rate 1% among 370,000. AID 652017, 2013; in the data active means activation above about 7.8%;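 further: 0% = vehicle wells and 100% = reference activator wells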
Jurkat NFkB inh – inhibitors of induced NF-kB luciferase reporter, primary screen, TCR NF-kB activation inhibitor project, cell-based, luminescence, uHTS; inhibition, % at 4 µM; Jurkat, PMA/ionomycin-induced NF-kB luciferase reporter; hit rate 0.53% among 330,000; in the data active means inhibition above about 50%
Active calls of the source: *; ? = inconclusive; . = not tested or not shown.

SMILES | esBAF inh | Gli-Sufu antag | 697 NFkB inh | SMARCA2 activ | Jurkat NFkB inh
CC(=O)Oc1ccc2occ(-c3ccccc3)c2c1 | 46.6* | 25.6 | -29.9 | 0.3 | -24.4
Cc1ccnc(NC(=O)c2ccccc2[N+](=O)[O-])c1 | 12.9 | -0.5 | 6.1 | 0.8 | 0.2
COCC(=O)N1CC[C@H]2[C@@H]1c1cc(-c3ccc(F)cc3)ccc1N(C)[C@H]2CO | 0.6 | . | . | . | .
CC[C@@H](C(=O)[C@@H](C)[C@@H](O)[C@H](C)CCc1ccc(C)c(O)c1C(=O)O)[C@H]1O[C@](CC)([C@H]2CC[C@](O)(CC)[C@H](C)O2)C[C@@H]1C | -22.0 | 81.9* | -103.1 | -14.7 | 22.2
O=C(Nc1cccc(-n2cnnn2)c1)c1cccs1 | -1.0 | -2.4 | 3.5 | -0.1 | -3.7
CO[C@H]1CN(C)C(=O)c2cc(NC(=O)c3cccc(F)c3)ccc2OC[C@@H](C)N(CC2CC2)C[C@@H]1C | 4.3 | . | . | . | .
CCOC(=O)c1ccc(CC(=O)c2ccc(O)cc2O)o1 | 49.1* | -4.8 | 21.8 | -4.2 | -1.9
O=C(O)c1ccccc1/C=N/NC(=O)C1CCCC1 | -0.4 | 0.8 | 16.9 | 7.9* | 1.5
COc1ccc(C(=O)Cc2ccc(F)cc2)c(OC)c1 | 76.0* | -41.9 | -71.0 | 2.0 | -40.9
COc1ccccc1NC(=O)c1ccc2[nH]c(C)c(C)c2c1 | 66.4* | -44.0 | -73.1 | 3.1 | -112.3
CO[C@@H]1CC[C@H]2CCOc3ccc(C#N)cc3C(=O)N(C)C[C@@H](OC)[C@@H](C)C(=O)N(C)C[C@H]1O2 | -0.7 | . | . | . | .
FCCCOc1ccc(-c2nccc(-c3ccccn3)n2)cc1 | 11.5 | -13.0 | -7.7 | 1.1 | -4.3
O=C(CC1CCCCC1)NCc1ccccc1Cl | 52.6* | -32.7 | -69.4 | 1.3 | -66.9
Cc1cccc(CSc2cn(CC(=O)N3CCOCC3)c3ccccc23)c1 | 83.6* | -73.2 | -61.7 | 2.0 | -36.8
O=C(Nc1ccccc1O)c1c(O)c2c([nH]c1=O)CCCC2 | 84.6* | -58.7 | -80.3 | 4.1 | -66.9
O=S(=O)(Nc1ccc2c3c(cccc13)CC2)c1ccccc1 | 11.0 | . | . | -4.2 | .
Cc1c(Cl)cccc1Nc1nc(N)nc(CSCCO)n1 | . | -20.7 | . | 0.5 | .
C[C@@H]1CN([C@@H](C)CO)C(=O)c2cc(NS(=O)(=O)c3ccc(F)cc3)ccc2O[C@@H]1CN(C)C(=O)Nc1cccc2ccccc12 | 3.5 | . | . | . | .
Cc1ccc(CNC(=O)C2(S(=O)(=O)c3ccccc3)CC=CC2)cc1 | 73.2* | -22.4 | -79.9 | . | -61.2
O=c1c2[nH]c3ccccc3c2ncn1C1CCCCC1 | 61.7* | -43.2 | -40.3 | 2.1 | -72.3
O=C(Nc1nccs1)c1ccc(COc2ccc(F)cc2)o1 | 60.5* | -22.5 | -55.5 | 1.3 | -37.5
CN1C(=O)c2cc(NC(=O)c3cccs3)ccc2OC[C@@H]2O[C@H](CC(=O)NCCN3CCCCC3)CC[C@H]21 | -5.1 | . | . | . | .
CCOC(=O)c1nn(-c2ccc(Br)cc2)cc1C(=O)c1cccc2ccccc12 | 78.2* | -54.8 | -230.0 | 1.7 | -14.9
COc1ccc(NN=Nc2ccc([N+](=O)[O-])cc2)cc1 | 49.5* | -44.7 | -137.1 | 0.2 | -127.7
O=C(CCn1c(=O)oc2ccccc21)Nc1ccc2c(c1)OCCO2 | 56.9* | -5.8 | -32.7 | 0.5 | -27.3
SMILES | esBAF inh | Gli-Sufu antag | 697 NFkB inh | SMARCA2 activ | Jurkat NFkB inh
CC(=O)Nc1cc2c(cc1[N+](=O)[O-])-c1ccc(F)cc1C2 | 51.9* | -8.2 | . | -0.6 | .
Cc1ccc2ncccc2c1 | -3.0 | 5.1 | -5.4 | -3.0 | 6.5
CCCCCOc1ccc(CN2CCOCC2)cc1Cl | 49.8* | -55.6 | -98.3 | 2.1 | -96.2
CN(C)CCN(C(=O)c1ccc(S(=O)(=O)N(C)c2ccccc2)cc1)c1nc2ccc(Cl)cc2s1 | 8.9 | 18.2 | -42.2 | 14.4* | -46.2
C[C@H]1CCCCO[C@H](CN(C)C(=O)Nc2ccc(C(F)(F)F)cc2)[C@@H](C)CN([C@@H](C)CO)C(=O)c2cc(NS(=O)(=O)c3ccccc3)ccc2O1 | -21.7 | . | . | . | .
C[C@@H]1CCCCO[C@@H](CN(C)S(=O)(=O)c2ccc(Cl)cc2)[C@H](C)CN([C@H](C)CO)C(=O)c2cc(NC(=O)CCC(F)(F)F)ccc2O1 | -4.9 | . | . | . | .
Cc1noc(C)c1NC(=O)Nc1ccc2c(c1)CC(=O)N([C@H](C)CO)C[C@@H](C)[C@H](CN(C)C(=O)Nc1ccccc1)O2 | 1.4 | . | . | . | .
CCC(=O)c1ccc(OCC(=O)Nc2ccccc2N2CCOCC2)cc1 | -0.6 | 3.7 | -4.8 | -0.7 | -15.9
CCOC(=O)c1cnc(SCc2ccc(C(C)(C)C)cc2)nc1N | -1.7 | 6.5 | -32.8 | -4.0 | -3.1
Cc1cc(C)n2nc(SCN3C(=O)c4ccccc4C3=O)nc2n1 | 0.0 | 3.6 | 8.7 | 6.0 | 2.3
COCc1nc2oc3ccccc3c(=O)c2cc1C(=O)OC | 48.2* | -36.8 | -42.3 | 1.1 | -52.5
COc1ccc(-c2cn3cc(Br)cnc3n2)cc1 | ? | 12.8 | -23.6 | 7.9* | -46.7
CCOc1ccccc1/C=N/Nc1ccccc1[N+](=O)[O-] | 54.1* | -21.0 | -25.3 | 1.3 | -40.5
CO[C@H]1CN(C)C(=O)c2ccc(NC(=O)c3cc(C)on3)cc2OC[C@H](C)N(CC2CC2)C[C@H]1C | -2.4 | . | . | . | .
C[C@H](CO)N1C[C@H](C)[C@H](CN(C)Cc2cccc(F)c2)Oc2ncc(-c3ccccc3F)cc2C1=O | 1.8 | . | . | . | .
Cc1oc(-c2ccccc2)cc1C(=O)Nc1cccc(C(=O)O)c1 | 15.6 | -8.1 | -1.4 | -0.6 | -19.2
Cc1ccccc1NC(=O)/C=C/c1ccc([N+](=O)[O-])s1 | . | 78.9* | . | . | .
Cc1c(Cl)ccc2sc(NC(=O)c3ccco3)nc12 | 64.1* | -106.6 | -165.4 | 0.7 | -113.2
O=C(Nc1ccc(F)c(Cl)c1)c1csc([C@@H]2C[C@H](O)[C@@H](CO)O2)n1 | 43.0* | . | . | -3.0 | .
O=C(C[C@@H]1CC[C@@H]2[C@H](COC[C@H](O)CN2S(=O)(=O)c2ccccc2Cl)O1)NCc1ccccc1Cl | 3.0 | . | . | . | .
C[C@@H]1CN([C@H](C)CO)C(=O)Cc2cc(NC(=O)CCC(F)(F)F)ccc2O[C@@H]1CN(C)S(=O)(=O)c1cn(C)cn1 | 1.0 | . | . | . | .
CCn1c(=O)c(C(=O)Nc2ccccc2C)c(O)c2ccccc21 | 44.4* | -13.0 | -13.7 | -2.3 | -19.3
C[C@@H]1CN([C@H](C)CO)C(=O)c2cc(NS(=O)(=O)c3cccs3)ccc2O[C@H]1CN(C)S(C)(=O)=O | 2.5 | . | . | . | .
CCOC(=O)CSc1nc2sc3c(c2c(=O)n1CC)CC(C)(C)OC3 | -2.8 | -2.3 | -3.4 | -1.8 | 10.3
Cc1ccc(SC2=C(Sc3ccc(C)cc3)C(=O)c3ccccc3C2=O)cc1 | 41.6* | -12.0 | -201.0 | 4.9 | -75.8
O=C(NC1CCCC1)C(c1ccc(Cl)cc1)N1CCOCC1 (stereo not given) | 2.8 | 6.8 | 3.0 | 1.2 | -3.1
COc1ccc2nc(-c3ccccc3)nc(SC)c2c1 | 47.3* | -30.1 | . | 0.1 | .
